Assay results from PubChem BioAssay AID504834 (National Center for Advancing Translational Sciences (NCATS), 2011).
The whole screen tested about 320,000 compounds, of which about 22,000 (6.9%) were called active. Roughly 27% stayed inconclusive and do not appear here. The list comes from a sample in which actives are over-represented; it also holds similar structures and randomly drawn compounds. Values without a mark were called inactive. Calls come from the whole dose curve; as a rule, active = well fitted inhibition curve with a large enough effect; inconclusive = small, poorly fitted or top-dose-only effect, or another doubt; inactive = no such curve, though single readings can be large or run the other way.

Test: Primary qHTS for delayed death inhibitors of the malarial parasite plastid, 96 hour incubation
Conditions: P. falciparum luciferase reporter growth; series mostly up to 28.7 µM; activity change, negative = inhibition: at the top concentration
Summary of the method: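 Infected RBCs, 2% Hct / 0.05% parasitemia final; luciferase-reporter P. falciparum; cpd 96 h, 37 C, 5% CO2; luciferase detection reagent; luminescence.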
% is set by controls: 0 for no effect and ±100 for the full control effect; potency is the fitted concentration of half-maximal effect.

Row | SMILES | activity change, negative = inhibition | Potency
1 | COc1cccc2c(N/N=C/c3ccco3)cc(C)nc12 | 27.3% | 
2 | Cc1ccc(C(CC(=O)O)NC(=O)c2ccc(S(=O)(=O)N3CCCC3)cc2)cc1 (stereo not given) | 22.2% | 
3 | CCCCn1c(-c2cccc(C)c2)nc2cc3[nH]c(=O)c(C(C)C)nc3cc21 |  | 4.15 µM (active)
4 | Cc1cccc(OCC(=O)NC2CC(C)(C)NC(C)(C)C2)c1 | 6.25% | 
5 | O=C(OCc1ccc([N+](=O)[O-])cc1)C1CC(=O)N(Cc2ccccc2Cl)C1 (stereo not given) | 58.7% | 
6 | COc1cccc(NC(=S)NCCCN2CCOCC2)c1 | 19.1% | 
7 | COc1ccc(S(=O)(=O)N2CCC(C(=O)NCc3ccco3)CC2)cc1C |  | 5.22 µM (active)
8 | CN(C)c1cccc(C(=O)N2CCC(n3nccc3NC(=O)C3CCOC3)CC2)c1 (stereo not given) | 16.6% | 
9 | Cc1ccc(C(C)C)c(OCCSc2nc3ccccc3n2CC(=O)O)c1 |  | 13.1 µM (active)
10 | Cc1nc2c(-c3ccc(F)cc3)c(C)nn2c(C)c1CCC(=O)N1CCN(c2ccccn2)CC1 |  | 7.38 µM (active)
11 | Cc1ccc(C(=O)NNC(=O)c2ccc3c(c2)OCCO3)cc1 | 419% | 
12 | Cc1ccc(C(=O)NCC(=O)OCc2nnc(-c3ccccc3)o2)cc1 | -23.8% | 
13 | Nc1ccc(C(=O)NCc2ccccc2)cc1 | 52.7% | 
14 | CCOC(=O)C1=C(C)NC2=C(C(=O)CC(C)(C)C2)C1c1ccsc1 (stereo not given) |  | 7.38 µM (active)
15 | O=C(Nc1ccccc1C(=O)NCC1CCCO1)c1ccccc1F (stereo not given) | -21.2% | 
16 | O=C(COC(=O)c1cccs1)NCc1cccs1 | -16.4% | 
17 | COc1ccc(CCNCc2c(-c3ccccc3)n(C)c3ccccc23)cc1 |  | 10.4 µM (active)
18 | CN1c2ccc([N+](=O)[O-])cc2C(C)(C)C12C=Cc1cc(C(=O)O)ccc1O2 (stereo not given) | -17.2% | 
19 | CN1CCN(Cc2ccccc2C(F)(F)F)CC1 | -13.6% | 
20 | CC(NC(=O)C1CCC(CNc2c(N3CCOCC3)c(=O)c2=O)CC1)c1ccccc1 (stereo not given) |  | 13.1 µM (active)
21 | Cc1ccc(C)c(S(=O)(=O)N2CCN(C(=O)Nc3ccccc3)CC2)c1 | 37.2% | 
22 | O=C(Nc1cccc(Cl)c1)c1cc([N+](=O)[O-])ccc1N1CCN(CCO)CC1 |  | 3.29 µM (active)
23 | Cn1c(=O)c2sccc2n(Cc2ccc(Br)cc2)c1=O | 161% | 
24 | CC(C)Cn1c(=O)c2ccccc2n2c(CCC(=O)NCc3ccccn3)nnc12 |  | 13.1 µM (active)
25 | Cc1cccc(C)c1NC(=O)NC1=CCCN1C | -17.3% | 
26 | CCn1c(=O)c(=O)n(CC)c2cc(S(=O)(=O)N3CCc4ccccc43)ccc21 |  | 13.1 µM (active)
27 | COC(=O)c1ccc(COc2ccc(C#N)cc2)o1 | -24.3% | 

Row | SMILES | activity change, negative = inhibition | Potency
28 | CCOC(=O)C1=C(C)Nc2nc3ccccc3n2C1c1cccs1 (stereo not given) | -13.8% | 
29 | CC(C)(C)c1ccc(NC(=O)COC(=O)CCc2nc3ccccc3c(=O)[nH]2)cc1 | 20.8% | 
30 | CSc1nc(C)nc(C2CC2)c1C#N | 10.3% | 
31 | CCOC(=O)c1cc(C(C)C)sc1NC(=O)COC(=O)c1nccnc1N | 62.1% | 
32 | CCOC(CNC(=O)C(=O)NCC(c1ccco1)N1CCN(c2ccc(OC)cc2)CC1)OCC (stereo not given) | 37.7% | 
33 | C=C(C)Cn1c(N2CCCC2)nc2c1c(=O)[nH]c(=O)n2C | 12.6% | 
34 | CN(Cc1cnccn1)C(=O)c1cc(COc2cccc(C(F)(F)F)c2)on1 | -9.17% | 
35 | CCCCn1c(N)c(N(CCOC)C(=O)c2cccc(OCc3ccccc3)c2)c(=O)[nH]c1=O | -15.2% | 
36 | Cc1ccc(-c2nc(C#N)c(NCCCn3ccnc3)o2)cc1 | 237% | 
37 | CCC(CC)c1nnc(NC(=O)C2=COCCO2)s1 | 65.7% | 
38 | CN(CC(=O)NCc1ccc2c(c1)OCO2)CC(=O)Nc1ccc(F)c(F)c1F | -27.8% | 
39 | CCOc1c(OC)cc(C2C(C#N)=C(N)Oc3n[nH]c(-c4ccncc4)c32)cc1OC (stereo not given) | 16.2% | 
40 | CC/C=C/C(=O)N1CC2(CC(c3cccc(NC(=O)CC)c3)=NO2)C[C@H]1C(N)=O (stereo not given in full) | -1.57% | 
41 | COc1ccc(/C=C2\N=C3CCCN3C2=O)cc1 | 43.5% | 
42 | Cc1ccc(N(C(=O)CNC(=O)c2ccco2)C(C(=O)NC2CCCC2)c2ccncc2)cc1 (stereo not given) | 3.8% | 
43 | COC(=O)c1ccc(NC(=O)CSc2nnc(C3CC3)n2C)cc1 | 14.4% | 
44 | COC(=O)CNc1nc(Cl)nc(N2CCC(C)CC2)n1 | 9.44% | 
45 | CC(C)N1C(=O)C2C(C(=O)NC3CCCCC3)C3C=CC2(O3)C1C(=O)NC1CCCC1 (stereo not given) | -1.06% [at 5.75 µM] | 
46 | Cc1cccc(C)c1NC(=O)CNC(=O)c1c(C)nn(-c2ccccc2)c1C | -4.55% | 
47 | O=C(CCC(=O)c1ccccc1)NCc1cccc(C(F)(F)F)c1 | 10.8% | 
48 | CN(C)CCCNC(=S)N1CCC(c2nc3ccccc3[nH]2)CC1 | 0% | 
49 | CNC[C@H](CC1CCCCC1)NC[C@H](NCCC1CCCC1)[C@H](C)O |  | 11.7 µM (active)
50 | Cc1c(NC(=O)C(C)Oc2cccc(Cl)c2)c(=O)n(-c2ccccc2)n1C (stereo not given) | 1.13% | 
51 | COc1ccc(C[C@H](C(=O)O)N2C(=O)c3ccc(C(=O)O)cc3C2=O)cc1 | -1.42% | 
52 | COc1cccc(COC(=O)C2CCN(S(=O)(=O)c3cccs3)CC2)c1OC | 8.27% | 
53 | CCCCN(C)CCCNC(=O)c1cc(-c2cccs2)nc2ccccc12 | -14% | 
54 | Cc1cccn2c(CNCC(C)Oc3cccnc3)c(C(=O)N3CCOCC3)nc12 (stereo not given) | 2.34% | 

Row | SMILES | activity change, negative = inhibition | Potency
55 | CCn1ccnc1CN(C)C(=O)c1ccc2nc(Cc3ccc(OC)cc3)oc2c1 | -22.5% | 
56 | CCOC(=O)c1c(C)[nH]c(C)c1S(=O)(=O)N(C)CC(=O)Nc1ccccc1C | -0.876% | 
57 | O=C(c1cccnc1)N1CCN(S(=O)(=O)c2cccs2)CC1 | 9.61% | 
58 | O=C(c1ccccc1)N1CCC(CC2CC(c3ccc(Cl)cc3)=NO2)(C(=O)NCC2CCCCC2)CC1 (stereo not given) |  | 1.04 µM (active)
59 | O=C(Cc1ccccc1F)NC1CCSc2ccccc21 (stereo not given) | -14.4% | 
60 | COc1ccc(CNC(=O)COc2cccnc2[N+](=O)[O-])cc1 | 27.4% | 
61 | O=C(Nc1cc2c3c(c1)CC(=O)N3CCC2)c1ccccc1F | -13% | 
62 | CS(=O)(=O)Nc1ccccc1N=C(c1ccccc1)c1ccccc1 | 3.7% | 
63 | CC(C)Oc1cccc(C(=O)C2CCCN(C3CCOCC3)C2)c1 (stereo not given) | -13.1% | 
64 | Cn1nc(C(F)(F)F)cc1-c1ccc(/C=C(\C#N)C(=O)c2cccc(C(F)(F)F)c2)s1 | 54.3% | 
65 | O=C(Nc1ccccc1)Nc1ccc(C(F)(F)F)cn1 | 38.6% | 
66 | COc1ccc(Nc2ncnc3ccc(Br)cc23)c(OC)c1 | 1.32% | 
67 | CCC(C)C(NC(=O)C1CCC(=O)N1C(=O)OCc1ccccc1)C(=O)NC(C(=O)N1CCCC1C(N)=O)C(C)CC (stereo not given) | 2.57% | 
68 | CCC(=O)Nc1cc(C(F)(F)F)ccc1N1CCCC1 | 29.3% | 
69 | COCCNc1nc(N)c([N+](=O)[O-])c(NCCO)n1 | 31.3% | 
70 | CCN(CC)S(=O)(=O)c1ccc(Cl)c(C(=O)NCCN2CCOCC2)c1 | -25.2% | 
71 | CCOCCCNC(=O)C(NC(=O)c1ccc(=O)[nH]c1)c1ccc(C)cc1 (stereo not given) | -5.48% | 
72 | O=C(Nc1ccc(Cl)cc1)Nc1nnc(/C=C/c2ccccc2)s1 |  | 13.1 µM (active)
73 | Cn1c(N)c(C(=O)COC(=O)COc2ccc(Cl)cc2)c(=O)n(C)c1=O | 9.16% | 
74 | O=C(C1CCC1)N1CCN(S(=O)(=O)c2ccc([N+](=O)[O-])cc2)CC1 |  | 10.4 µM (active)
75 | C=CCSc1ccc(S(=O)(=O)N2CCN(C)CC2)cn1 | 0.0245% | 
76 | COc1cc2c(cc1OC)/C(=C/C(=O)c1ccc(NC(C)=O)cc1)NCC2 | 2.38% | 
77 | COc1ccc(Cn2nnc3c(=O)[nH]c(C4CCN(C(=O)c5ccccc5Cl)CC4)nc32)cc1 | 9.4% | 
78 | COc1ccc(N(CC(=O)NC2CCCCC2)S(=O)(=O)c2c(C)[nH]c(=O)[nH]c2=O)cc1 |  | 5.86 µM (active)
79 | CCCCN(C)C(=O)c1ccc2c(c1)N(CC)C(=O)c1ccccc1S2(=O)=O |  | 10.4 µM (active)
80 | Cc1n[nH]c(=O)c2c(NC(=O)CSc3cc(Cl)ccc3Cl)oc(C)c12 | 11.3% | 
81 | COc1cccc(Nc2nnc(SCC(=O)N3CC(=O)Nc4ccccc43)s2)c1 |  | 4.65 µM (active)

Row | SMILES | activity change, negative = inhibition | Potency
82 | C/C=C/c1ccc(OCCOc2ccc(C=O)cc2OC)c(OC)c1 | -8.36% | 
83 | CC(=O)Nc1ccc(/C=N/Nc2ccc(C(=O)c3c(C)cc4ccccn34)cc2[N+](=O)[O-])cc1 | 92.7% | 
84 | Cc1ccc(-c2ccc(=O)n(Cc3ccc(F)cc3Cl)n2)cc1 | 1.04% | 
85 | N#Cc1cccc(CN2CCC(=O)N([C@H](CO)c3ccccc3)CC2)c1 | -14.1% | 
86 | CC(C)c1nc2cc(C(=O)NC(C)c3cnn(C)c3)ccc2o1 (stereo not given) | -15.1% | 
87 | O=C(Nc1ccccc1C(=O)Nc1ccncc1)c1ccc([N+](=O)[O-])cc1 | 32.1% | 
88 | COc1ccc(CC(=O)Nc2ccc3c(c2)CCC3)cc1S(=O)(=O)N1CCOCC1 | 0% | 
89 | COCCCNc1nc2c(-c3cccc(C)c3)nnn2c2ccc(Cl)cc12 | 2.68% | 
90 | CCCCc1nc2cc(C(=O)NCCc3cnn(C)c3)ccc2o1 |  | 7.38 µM (active)
91 | Cc1ccc(C(=O)NCC(=O)OCC(=O)Nc2cccc(S(=O)(=O)N3CCCC3)c2)cc1C | 32.5% | 
92 | Cc1ccc(S(=O)(=O)N2CCC(C(=O)N[C@@H](C)C(=O)NCc3ccco3)CC2)cc1 | -18.9% | 
93 | COCCNC(=O)NC(=O)COC(=O)C1(c2ccc(Cl)cc2)CC1 | 23.1% | 
94 | CCCc1cc(=O)[nH]c(SCC(=O)c2c(N)n(CC(C)C)c(=O)n(C)c2=O)n1 | 21.4% | 
95 | COc1cccc(-c2noc(C3CCCN(C(=O)c4ccc(F)cc4)C3)n2)c1 (stereo not given) | 84% | 
96 | CNC(=O)c1[nH]cnc1C(=O)N[C@@H](CC(C)C)C(=O)OC(C)(C)C | 0.082% | 
97 | N=c1c2c3c(sc2ncn1N)CCCC3 | -21.6% | 
98 | COc1ccc(NC(C(=O)Nc2cccc(C(C)=O)c2)c2ccccc2)cc1 (stereo not given) | 30.5% | 
99 | O=C(NCc1ccc(F)cc1)C1CCN(C(=O)Nc2ccc(F)cc2)CC1 | -3.5% | 
100 | COc1ccc(Sc2nc(-c3ccccc3)ncc2OC)cc1 | 15.8% | 
101 | O=C(/C=C/Nc1ccccc1OC(F)(F)F)C(F)(F)F | 35.6% | 
102 | O=C(Cc1cccs1)Nc1cccc(-c2nc3ccccc3[nH]2)c1 | -7.98% | 
103 | COc1ccccc1NC(=O)CSc1nnc(CNC(=O)c2ccccc2F)o1 |  | 1.65 µM (active)
104 | O=C(NCc1ccccn1)C1CCN(S(=O)(=O)c2ccc(Br)cc2)CC1 | 21.9% | 
105 | Cc1cc(C)nc(N/N=C/c2ccc([N+](=O)[O-])o2)n1 |  | 5.22 µM (active)
